# Source: PubChem BioAssay AID463173 (ICCB-Longwood Screening Facility, Harvard Medical School, 2010)
# The campaign covered roughly 52,000 compounds. About 4,300 (8.3%) were called active. Cut-off read from the data, not from the text of the source: active = survival mostly below about 52% (no sharp cut-off); inactive = mostly above about 56%. Only a selection was taken, and actives are over-represented in it overall.
# Test system: DeltatarO mutant
# Test: S. aureus survival, RN4220 and DeltatarO strains – OD600, teichoic acid synthesis inhibitors, primary screen (AID 463173)
# Settings: S. aureus RN4220 wild type/DeltatarO growth, OD600, 18 h, hits give low values, screened at 18.75 µg/mL (by protocol)
row,SMILES,survival
1,Cc1c(-c2nsc(NC(=O)c3cccc(Cl)c3)n2)nnn1-c1ccccc1C(F)(F)F,-4% (active)
2,COc1ccc(C)cc1NS(=O)(=O)c1ccc2c3c(cccc13)C(=O)N2,58% (inactive)
3,Cc1ccc(C)c(N2CCN(S(=O)(=O)c3ccc4c(c3)OCCO4)CC2)c1,76% (inactive)
4,CC(C)OC(=O)CSc1n[nH]c(-c2cccnc2)n1,108% (inactive)
5,CC1=C(C(=O)OC2CCCCCC2)C(c2c(F)cccc2Cl)CC(=O)N1 (stereo unspecified),57% (inactive)
6,CCCCSCCCNC(=O)C1CCN(Cc2nc(-c3ccc(CC)cc3)oc2C)CC1,46% (active)
7,CCOc1ccc(NC(=O)NC(C)c2c(-n3cccc3)sc3c2CCN(CC)C3)cc1 (stereo unspecified),96% (inactive)
8,Cc1cc(OC(C)C(=O)N2CCN(CCc3ccccn3)CC2)ccc1Cl (stereo unspecified),68% (inactive)
9,COCCCNC(=O)CCC(=O)NNc1nc2ccccc2c2nc(-c3ccccc3)nn12,100% (inactive)
10,O=C(Nc1ccc(C(=O)N2CCN(c3ccc(F)cc3)CC2)cc1)c1nsc2ccccc12,81% (inactive)
11,Cc1ccccc1OCCn1cc(C(=O)C2CCCCC2)c2ccccc21,144% (inactive)
12,COc1ccc(-c2[nH]c(-c3ccccc3)nc2SCC(=O)Nc2ccc3c(c2)OCO3)cc1,51% (inactive)
13,CN(C)c1ccc(-c2nc3ccccn3c2NC2CCCC2)cc1,83% (inactive)
14,Cc1ccccc1-c1nnc(SCC(=O)N2CCCCC2)o1,64% (inactive)
15,N#Cc1ccccc1NC(=O)CSc1ncn[nH]1,164% (inactive)
16,Cc1ccc(NC(=O)Cn2c(=O)n(Cc3ccco3)c(=O)c3ccccc32)cc1,78% (inactive)
17,COc1cccc(CNC(=O)CCc2c(C)nc3c4c(C)cc(C)nc4nn3c2C)c1,80% (inactive)
18,CCc1ccc(C(=O)COC(=O)C(Cc2c[nH]c3ccccc23)NC(=O)c2ccc(Br)cc2)cc1 (stereo unspecified),142% (inactive)
19,COc1ccc(-c2noc(-c3ccc(NCCc4ccccc4)c([N+](=O)[O-])c3)n2)cc1,42% (active)
20,O=C(Cc1ccccc1)Nc1sc2c(c1C(=O)Nc1ccccc1Cl)CCCCC2,47% (inactive)
21,CCOCCCNC(=O)c1[nH]c2cc(C)ccc2c1Sc1ccc(Cl)cc1,85% (inactive)

row,SMILES,survival
1,CC(=O)N1CCCc2cc(S(=O)(=O)N3CCC(C(=O)NC4CCCCC4)CC3)ccc21,94% (inactive)
2,CN(C1CCCCC1)S(=O)(=O)c1ccc(C(=O)Nc2sc3c(c2C(N)=O)CC(C)(C)NC3(C)C)cc1,84% (inactive)
3,Cc1ccc(NC(=O)c2ccco2)c(OCc2cc(=O)n3cc(C)sc3n2)c1,102% (inactive)
4,CCNC(=O)NC1(C(=O)N2CCC(Cc3ccccc3)CC2)CCCCC1,87% (inactive)
5,Cc1ccc(CN(Cc2ccco2)C(=O)COc2c(C)cc(C)cc2C)cc1,54% (inactive)
6,CCn1cc(C(=O)OCC(=O)Nc2ccc(C)c(Cl)c2)c(=O)c2ccc(C)nc21,63% (active)
7,Cc1ccc(NCc2cc3cc4c(cc3n(CC(=O)Nc3ccc(C)cc3)c2=O)OCCO4)cc1,32% (active)
8,COC(=O)c1c(-c2ccc(Cl)cc2)noc1N1CCN(c2ccc(F)cc2)CC1,83% (inactive)
9,CCN(CC)CCCNC(=O)c1c(C)oc2ncn(CC(C)C)c(=O)c12,70% (inactive)
10,COCCNC(=O)c1cc(-c2cccc(Cl)c2)on1,134% (inactive)
11,COc1ccc(-c2nc3ccccc3o2)cc1NC(=O)COc1c(C)cc(Cl)cc1Cl,67% (inactive)
12,O=C(NCCc1ccccc1)c1ccc2c(c1)CCN2S(=O)(=O)c1ccccc1,38% (active)
13,Cc1ccc(C(=O)Nc2ccc(C(=O)OCc3cc(=O)n4c5c(sc4n3)CCCC5)cc2)cc1,83% (inactive)
14,Cc1ccc(-n2nc(C(=O)N3CCCCC3)c(=O)n(C)c2=O)cc1,52% (active)
15,COc1cccc(-n2nnc(-c3nc(-c4ccccc4F)no3)c2C)c1,84% (inactive)
16,CCOC(=O)c1c(C)n(CCNC(C)=O)c2cc(Br)c(OC)cc12,106% (inactive)
17,CCc1ccc(OCC(=O)Nc2cc3oc4ccccc4c3cc2OC)cc1,47% (active)
18,Cc1cccc(CNC(=O)CN2C(=O)CCn3nc(-c4cn(C)c5ccccc45)cc32)c1,119% (inactive)
19,CN(C)c1ccc(C(CNC(=O)COc2ccc(Cl)cc2)N2CCOCC2)cc1 (stereo unspecified),55% (inactive)
20,CCOc1ccccc1-c1cc(C(=O)N/N=C(\C)c2ccco2)[nH]n1,85% (inactive)
21,Cc1cc(-c2ccccc2)n2nc(N)nc2n1,99% (inactive)

row,SMILES,survival
1,Cc1ccc2nc(-c3ccccn3)c(Nc3ccccc3C)n2c1,15% (inactive)
2,COc1cc(CCNC(=O)c2ccc3c(c2)c(C)c(C)n3Cc2cccc(C)c2)cc(OC)c1OC,80% (inactive)
3,Cc1ccc(OCCCC(=O)Nc2sc3c(c2C(N)=O)CCC(C)C3)cc1 (stereo unspecified),159% (inactive)
4,COc1ccccc1C(=O)n1nc(-c2ccco2)nc1NCc1ccc(Cl)cc1,54% (inactive)
5,Cc1ccc(-c2c(C(=O)NCc3ccc(F)cc3)oc(=O)c3ccccc23)cc1,57% (inactive)
6,CC(C)(C)OC(=O)N1CCC(c2c(C(=O)N3CCN(c4ncccn4)CC3)cnn2-c2ccccc2)CC1,94% (inactive)
7,COc1cccc(Nc2nc3ccc(C(=O)c4ccccc4)cc3n3c(C)nnc23)c1,85% (inactive)
8,CCn1c(C(=O)NCc2ccc(OC(C)C)cc2)cc2oc3ccccc3c21,33% (active)
9,CCOc1ccccc1CN1CCc2nc(N3CCN(c4ccccc4F)CC3)ncc2C1,-4% (active)
10,Cc1ccc(C2c3c(-c4ccccc4O)n[nH]c3C(=O)N2CCc2ccccc2)cc1 (stereo unspecified),32% (active)
11,Cc1ccc(CCNC(=O)c2ccc3c(c2)N(Cc2ccccc2F)C(=O)c2ccccc2S3=O)cc1 (stereo unspecified),69% (inactive)
12,O=C(NCc1cccnc1)C(=O)NCC(c1cccnc1)N1CCN(c2ccc(F)cc2)CC1 (stereo unspecified),70% (inactive)
13,COc1cc(OC)cc(C(=O)Oc2c(Sc3ccccc3)c(C)nn2C(C)(C)C)c1,43% (active)
14,COc1ccc(-c2noc(CN(C(=O)c3ccc(C)cc3C)C(C)C)n2)cc1,-3% (active)
15,COc1ccc(OC)c(NC(=O)c2nc(SCc3ccc(F)cc3)ncc2Cl)c1,77% (inactive)
16,CSc1ccc(CCNC(=O)c2ccc(-c3nc(COc4ccccc4)c(C)o3)cc2)cc1,91% (inactive)
17,O=C(NCCc1ccccc1)c1cnn(-c2ccc(F)cc2)c1-n1cccc1,58% (inactive)
18,COc1cccc(NC(=O)c2sc3nc(C)c(C(=O)Nc4ccc(C)cc4C)c(-c4ccco4)c3c2N)c1,79% (inactive)
19,COc1ccc(N2C(=O)C(C)C(Cc3ccc(C)cc3)C2=O)cc1 (stereo unspecified),103% (inactive)
